Bioassay records from PubChem.
TDP1 inh – qHTS Assay for Inhibitors of Tyrosyl-DNA Phosphodiesterase (TDP1); AID 485290, 2010; Tyrosyl-DNA phosphodiesterase 1 (Homo sapiens), Q9NUW8; Potency, µM (titrated, usually from 130 µM), usual class: inhibitors; 350,000 compounds, 0.28% hits; recombinant TDP1, AlphaScreen DNA substrate cleavage; note: nearly all actives have a fitted effect of over 40% in size
Target sequence (Q9NUW8 whole entry, looked up): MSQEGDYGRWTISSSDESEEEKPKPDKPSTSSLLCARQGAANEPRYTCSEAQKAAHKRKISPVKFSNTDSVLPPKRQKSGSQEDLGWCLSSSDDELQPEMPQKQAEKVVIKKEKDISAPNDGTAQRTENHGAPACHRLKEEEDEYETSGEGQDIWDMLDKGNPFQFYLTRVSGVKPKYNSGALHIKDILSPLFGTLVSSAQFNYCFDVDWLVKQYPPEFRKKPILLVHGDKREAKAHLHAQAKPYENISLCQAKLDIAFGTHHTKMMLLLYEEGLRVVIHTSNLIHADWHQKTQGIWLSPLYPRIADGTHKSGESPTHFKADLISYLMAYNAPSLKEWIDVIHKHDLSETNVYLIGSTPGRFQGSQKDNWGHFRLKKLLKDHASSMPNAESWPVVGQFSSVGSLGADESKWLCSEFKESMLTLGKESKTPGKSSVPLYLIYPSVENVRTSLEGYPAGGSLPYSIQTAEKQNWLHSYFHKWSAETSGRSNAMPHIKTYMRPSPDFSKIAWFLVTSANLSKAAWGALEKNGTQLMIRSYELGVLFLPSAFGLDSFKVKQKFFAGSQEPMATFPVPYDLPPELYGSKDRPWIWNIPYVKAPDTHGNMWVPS
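Tdp1 1 nM final; 15 min RT w/ cpd; substrate 15 nM, 5 min; beads 10 ug/ml, 10 min; AlphaScreen read. Neg ctrl: no enzyme.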
miR-21 reporter – qHTS Assay for Modulators of miRNAs and/orActivators of miR-21. Potency, µM (highest dose often 38.3 µM), most hits filed as activators. 340,000 tested, under 10 active. HeLa miR-21 FLuc reporter, luciferase, 48 h;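 note: miR-21 action dims this reporter so a rising signal means less miR-21 action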
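Compounds were titrated across several concentrations (up to approximately 40 uM) and incubated 48 hours with HeLa miR-21-FLuc reporter cells (miR-21 target sequence downstream of FLuc, endogenous miR-21). Readout was firefly luciferase luminescence after lytic detection reagent.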
DT40 TDP1 no CPT – qHTS for Inhibitors of human tyrosyl-DNA phosphodiesterase 1 (TDP1): qHTS in cells in absence of CPT | 420,000 compounds, 15% hits | Potency, µM (doses to about 46.2 µM), usual class: inhibitors | DT40 Tdp1-/- hTDP1 cells, no CPT, ATP luminescence, 48 h; note: nearly all actives have a fitted effect of over 55% in size
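Compound effects on proliferation are scored in DT40 Tdp1-/-;hTDP1 cells in the absence of CPT. ATP levels (CellTiter-Glo luminescence) are recorded after a ≥48 hr, 37 °C incubation.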
TDP1 cell CPT – qHTS for Inhibitors of human tyrosyl-DNA phosphodiesterase 1 (TDP1): qHTS in cells in presence of CPT. chicken DT40 Tdp1-/-;hTDP1 cells + 20 nM CPT, ATP luminescence, 48 h. Potency, µM (highest dose often 46.2 µM), hits mostly inhibitors. 420,000 compounds, 12% hits. AID 686979, 2013; note: nearly all actives have a fitted effect of over 55% in size
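Cell growth measured by CellTiter-Glo luminescence after a minimum 48 h, 37 C compound exposure with 20 nM CPT in Tdp1-knockout DT40 cells stably expressing hTDP1, seeded 400/well; qHTS titration format.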
uPA generation – qHTS for Inhibitors of Cell Surface uPA Generation; cell surface uPA generation assay, qHTS; Potency, µM (titrated, usually from 38.3 µM), usual class: inhibitors; 330,000 compounds, 0.31% hits; AID 540303, 2011; active = well fitted inhibition curve with a large enough effect; inconclusive = small, poorly fitted or top-dose-only effect; inactive = no such curve, though single readings can be large or run the other way; tested in mouse RAW 264.7 cells; note: nearly all actives have a fitted effect of over 55% in size
Numbers stand for hits; . = inactive; ? = inconclusive; / = no result given; [ ] = remark or other dose. Hits are enriched below; roughly 16% of the tested compounds scored in any of these assays. Unless noted, calls come from the whole dose curve; as a rule, active = well fitted curve in the direction sought with a large enough effect; inconclusive = small, poorly fitted or top-dose-only effect, or another doubt; inactive = no such curve, though single readings can be large; an effect the other way counts as inactive or inconclusive.

SMILES	TDP1 inh	miR-21 reporter	DT40 TDP1 no CPT	TDP1 cell CPT	uPA generation
O=S(=O)(c1ccc(Br)s1)N1CCN(c2ccnc3cc(Cl)ccc23)CC1	.	.	18.4µM	?	.
CCN(CC)c1ccc(N=Cc2cc(Br)ccc2O)cc1	.	?	?	16µM	?
O=C(CSC1CC(=O)N(CC(c2ccccc2)c2ccccc2)C1=O)Nc1ccc(Cl)cc1 (stereo not given)	.	.	?	?	.
COc1cc(NC2CCCCC2O)c2nc(-c3ccc(Cl)cc3)ccc2c1 (stereo not given)	.	.	?	20.6µM	.
Cc1ccc(NC(=O)CSc2n[nH]c(-c3ccncc3)n2)cc1C	.	.	.	.	.
CCOC(=O)N1CCN(C(=O)c2cc3c(s2)-c2c(C)cccc2OC3)CC1	.	.	?	?	.
O=C(NNC(=O)c1ccccc1O)c1ccc(Cl)cc1	.	.	16µM	18µM	.
CC(=O)c1ccc(N(C(=O)c2ccco2)C(C(=O)NC2CCCC2)c2ccc(N3CCOCC3)cc2)cc1 (stereo not given)	.	.	.	.	.
CCn1ccc2c(OCC(=O)Nc3ccc(OC)cc3OC)cccc2c1=O	.	.	6.51µM	?	/
Cc1cc2sc3nc(=O)n(-c4ccccc4)c(=O)n3c2cc1C	.	.	?	?	.
NC(=O)c1nsc(C(=O)N(c2cccc(F)c2)C(C(=O)NCc2ccccc2)c2ccc(O)cc2)c1N (stereo not given)	.	.	21µM	?	/
O=C1NCCCc2c1oc1ccc(O)cc21	.	.	?	?	/
Cc1cccc(-c2cc3nc4c(c(N5CCOCC5)n3n2)CCCC4)c1	.	.	23µM	18µM	.
O=C1/C(=C/c2cccnc2)SC(=S)N1NS(=O)(=O)c1ccccc1	/	.	.	.	.
O=C(NNc1ccnc2cc(Cl)ccc12)C1CCCCC1	.	.	0.651µM	0.92µM	.
CC(=O)Nc1ccc(Nc2ncnc3c2c(-c2ccccc2)cn3-c2ccccc2)cc1	.	.	18.4µM	16.4µM	/
COc1ccc(N2C(=O)CC(SCC(=O)O)C2=O)cc1 (stereo not given)	.	.	.	.	.
CCc1ccc(CN2CCC(N3CCC(C(=O)N4CCCC4)CC3)CC2)o1	.	.	.	.	.
O=S(=O)(NCCn1cccc1)c1ccc2ccccc2c1	.	.	.	.	.
CC(C)(C)Cc1c(C2CCCCC2)nc2ccc(Cl)cn12	/	/	?	.	/
CCc1ccc(CNC(=O)c2ccc(CSc3nc4ccncc4n3Cc3ccc(OC)cc3)cc2)cc1	.	.	?	23.1µM	/
Cc1nc(-c2ccc(F)cc2)sc1CCNC(=O)c1ccc(OC(C)C)cc1	.	.	?	?	/
O=C(NCCc1ccccc1)c1ccco1	.	.	.	.	.
COc1ccccc1C=C(C(=O)c1ccccc1)c1ccccc1	/	/	?	.	/
c1ccc(-c2nc3c(ccc4ccccc43)[nH]2)nc1	.	.	23µM	?	.
SMILES	TDP1 inh	miR-21 reporter	DT40 TDP1 no CPT	TDP1 cell CPT	uPA generation
CCOC(=O)N1CCc2c(sc(NCc3ccc(OC)c(OC)c3OC)c2C(=O)Nc2ccc(OC)cc2OC)C1	.	.	16µM	?	/
COc1cc(NC(=O)c2cccs2)c(OC)cc1NC(=O)c1cccs1	/	/	.	.	.
COc1ccccc1NC(=O)Nc1nc(CC(=O)NCc2ccc(F)cc2)cs1	/	/	16.4µM	9.2µM	?
O=C(NCCc1ccccc1)c1coc(=O)c(Br)c1	/	.	0.58µM	0.82µM	.
O=C(O)c1ccc(-n2ncc3c2/C(=C/c2cccc([N+](=O)[O-])c2)CC3)cc1	/	.	?	16.4µM	.
CCn1c2ccccc2c2cc(NC(=O)C3CCN(S(=O)(=O)c4cccs4)CC3)ccc21	.	.	21µM	16µM	.
N#Cc1c(F)cccc1NCc1cccnc1	/	.	.	.	.
Cc1c(Br)c([N+](=O)[O-])nn1CC(=O)NCCc1c[nH]c2ccccc12	.	.	?	.	.
O=C(O)Cn1cnc2c(OCc3ccccc3)ncnc21	.	/	.	.	.
N#Cc1cc2c(=O)n3ccccc3nc2n(-c2ccccc2Cl)c1=O	.	.	?	7.31µM	?
Cc1ccc(S(=O)(=O)Nc2ccc(NC(=O)Nc3cccc(C(F)(F)F)c3)cc2)cc1	.	?	?	18µM	.
Cc1cccc(C(=O)Nc2nc3c(s2)CCCC3)c1	.	.	18µM	?	/
CCC(NC(=O)COc1ccc([N+](=O)[O-])cc1)c1ccccc1 (stereo not given)	.	.	/	/	/
O=C(Nc1ccccc1O)c1cc2cc(Br)ccc2oc1=O	/	.	?	.	.
CCOc1ccc(-c2nonc2NC(=O)c2oc3c(C)c(C)ccc3c2C)cc1OCC	.	.	16.4µM	14.6µM	/
CCN1CCN(c2ccc(Nc3ccnc4ccccc34)cc2)CC1	.	/	5.8µM	12µM	?
CN1CCN(c2ccccc2NC(=O)c2cc3ccccc3o2)CC1	.	.	?	?	/
O=C(/C=C/c1ccco1)Nc1nc(-c2ccccn2)cs1	.	.	7.31µM	7.31µM	?
CC(=O)c1ccc(NC(=O)c2ccc(CSc3ccccc3)o2)cc1	.	.	?	16.4µM	.
COC(=O)Nc1nnc(Cc2ccc(OC)cc2)s1	.	.	.	.	.
O=C(Nc1ccccc1)C(=O)c1cn(CC(=O)N2CCCCC2)c2ccccc12	.	.	?	.	.
O=C(NCc1ccc(F)cc1)c1cc2sccc2n1Cc1ccc(F)cc1	.	.	/	/	/
N#Cc1nc(-c2ccco2)oc1N1CCCC1	.	.	.	.	.
Cc1ccc2nc(C(C)O)[nH]c2c1 (stereo not given)	.	.	.	.	.
O=C(c1ccccc1O)N(Cc1ccccc1)Cc1ccccc1	.	/	/	/	/
Cc1ccc(C(=O)NCCN(C)C)c(C)c1	.	.	.	.	.
COc1ccccc1N=Nc1nc(-c2ccccc2)c(-c2ccccc2)[nH]1	.	.	16.4µM	18.4µM	.
